Outcome and AC50 data for 15 molecules are collected here from PubChem BioAssay (EPA / NIEHS).

Calls of active or inactive are those of the source. How the source made its calls: active means hit-call score of the fitted dose curve at least 0.9, where 1 is the maximum; inactive means score below 0.9.

Assay [1] can be described thus: ATG_CRE_CIS: Attagene CIS-FACTORIAL HepG2 Assay for human cAMP Responsive Element (CRE) binding protein 3 (AID 2282926). The following applies: HepG2 CRE cis-reporter, Attagene multiplexed mRNA; actives raise or lower the signal. The gist of the method: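 Capillary electrophoresis of 6-FAM-labelled, HpaI-digested PCR products quantified reporter transcripts. These came from HepG2 transiently transfected with cis-element reporters and exposed to test chemicals for 24 hours, with DMSO defining baseline activity.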

Assay [2] has as its target CCAAT/enhancer-binding protein beta (Homo sapiens) (UniProt P17676). As to the kind of experiment: ATG_C_EBP_CIS: Attagene CIS-FACTORIAL HepG2 Assay for human CCAAT/Enhancer Binding Protein (C/EBP) beta (AID 2282927). The note with it: HepG2 Attagene cis-factorial transcription factor reporter; actives raise or lower the signal. In outline: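 HepG2 transiently transfected with multiplexed reporter units under cis-regulatory promoters reporting endogenous C/EBPb activity. After 24 h exposure, reporter mRNA assayed by RT-PCR, fluorescent labelling, HpaI digestion and capillary electrophoresis; bidirectional fitting versus DMSO.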

Assay [3] can be described thus: ATG_DR4_LXR_CIS: Attagene CIS-FACTORIAL HepG2 Assay for human Liver X Receptor (LXR), DR4 submotif (AID 2282929). The following applies: HepG2 Attagene DR4 cis-reporter, mRNA transcription; actives raise or lower the signal. The gist of the method: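 Measures endogenous transcription factor activity via a DR4-driven reporter transcript in human HepG2 cells. Compounds incubated 24 h; mRNA quantified by RT-PCR and capillary electrophoresis, analysed as gain or loss of signal versus DMSO.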

Assay [4] concerns the target Aryl hydrocarbon receptor (Homo sapiens) (UniProt P35869). The experiment in a line: ATG_Ahr_CIS: Attagene CIS-FACTORIAL HepG2 Assay for human Aryl Hydrocarbon Receptor (Ahr) (AID 2282930). The note with it: HepG2 AhR cis-factorial reporter transcription; actives raise or lower the signal. In outline: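 HepG2 cells transiently transfected with cis-element-driven multiplexed reporter units; endogenous AhR activity read as reporter mRNA 24 h after dosing, via RT-PCR, 6-FAM labelling, HpaI digestion and capillary electrophoresis. Bidirectional fit relative to DMSO.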

Assay [5] in a line: ATG_AP_2_CIS: Attagene CIS-FACTORIAL HepG2 Assay for human Activator Protein 2 (AP-2) (AID 2282932). The following applies: HepG2 AP-2 cis-reporter, Attagene transcription factor profiling; actives raise or lower the signal. The gist of the method:
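Read-out: fluorescent reporter mRNA via RT-PCR and capillary electrophoresis, 24 h post-dose in transiently transfected HepG2. Endogenous factors drive cis-promoter reporters; gain or loss of signal fitted bidirectionally against DMSO.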

Assay [6] can be described thus: ATG_BRE_CIS: Attagene CIS-FACTORIAL HepG2 Assay for human Bone Morphogenetic Protein (BMP) Response Element (BRE) (AID 2282933). The following applies: HepG2 BMP response element reporter, Attagene transcription factor profiling; actives raise or lower the signal. The gist of the method: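 Multiplexed cis-reporter assay, HepG2, 24 h exposure. mRNA from reporter units quantified via RT-PCR/CE; DMSO baseline; bidirectional curve fit.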

Assay [7] concerns the target Retinoic acid receptor alpha (Homo sapiens) (UniProt P10276). The experiment in a line: ATG_DR5_RAR_CIS: Attagene CIS-FACTORIAL HepG2 Assay for human Retinoic Acid Receptor Alpha (RARE), DR5 submotif (AID 2282934).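 On AC50: reporter responds to endogenous RAR alpha beta and gamma in HepG2 not RARA alone.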 The note with it: HepG2 Attagene cis-factorial RARE DR5 reporter, mRNA; actives raise or lower the signal. The gist of the method:
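HepG2 cells transiently transfected with multiplexed reporter units; DR5 cis-element drives reporter through endogenous transcription factors. After 24 h dosing, reporter mRNA quantified by RT-PCR, fluorescent labeling, HpaI digestion and capillary electrophoresis; bidirectional fitting versus DMSO.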

The nature of assay [8]: ATG_E_Box_CIS: Attagene CIS-FACTORIAL HepG2 Assay for human Enhancer Box (E-box) (AID 2282936). The following applies: HepG2 E-box cis-reporter transcription, actives raise or lower the signal. The gist of the method: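 Transiently transfected HepG2, endogenous TF-driven reporters, 24 h dosing. Readout: RT-PCR plus capillary electrophoresis of fluorescent reporter fragments. Gain or loss of signal fitted bidirectionally against DMSO baseline.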

Assay [9] can be described thus: ATG_M_61_CIS: Attagene CIS-FACTORIAL HepG2 Assay for M61 Transcription Factor (Internal Marker) (AID 2282937). The note with it: HepG2 Attagene CIS-FACTORIAL M61 internal marker reporter; actives raise or lower the signal. In outline: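 Fluorescence from labelled cDNA fragments, separated by capillary electrophoresis, quantifies reporter induction. HepG2 cells bearing transiently transfected cis-promoter MRTUs were incubated with test chemical for 24 h; DMSO defined baseline for gain/loss fitting.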

Assay [10] in a line: ATG_EGR_CIS: Attagene CIS-FACTORIAL HepG2 Assay for human Early Growth Response 1 (EGR1) (AID 2282938). The note with it: HepG2 Attagene CIS-FACTORIAL EGR reporter mRNA; actives raise or lower the signal. The gist of the method:
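Cell-based multiplex transcription assay: HepG2 carrying transfected cis-element reporter units, 24 h chemical treatment. Fluorescence from capillary electrophoresis of RT-PCR products gives mRNA levels; fitting is bidirectional relative to DMSO.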

The nature of assay [11]: ATG_AP_1_CIS: Attagene CIS-FACTORIAL HepG2 Assay for human Activator Protein 1 (AP-1) (AID 2282931). The note with it: HepG2 Attagene cis-factorial AP-1 reporter mRNA; actives raise or lower the signal. In outline: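 Bidirectional concentration-response fitting against DMSO controls. Underlying signal: reporter mRNA from cis-promoter constructs in transiently transfected HepG2, measured after 24 h by RT-PCR and capillary electrophoresis.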

Assay [12] concerns the target Transcription factor E2F1 (Homo sapiens) (UniProt Q01094). The experiment in a line: ATG_E2F_CIS: Attagene CIS-FACTORIAL HepG2 Assay for human E2F Transcription Factor 1 (AID 2282935). The following applies: HepG2 Attagene cis-reporter, E2F reporter RNA transcripts; actives raise or lower the signal. In outline: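 Transient MRTU transfection of HepG2; 24 h compound exposure; RNA → oligo(dT) RT → PCR → FAM label → HpaI cut → CE fluorescence. Gain/loss of signal fit against DMSO.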

CCAAT/enhancer-binding protein beta (Homo sapiens), sequence (P17676 whole entry, looked up): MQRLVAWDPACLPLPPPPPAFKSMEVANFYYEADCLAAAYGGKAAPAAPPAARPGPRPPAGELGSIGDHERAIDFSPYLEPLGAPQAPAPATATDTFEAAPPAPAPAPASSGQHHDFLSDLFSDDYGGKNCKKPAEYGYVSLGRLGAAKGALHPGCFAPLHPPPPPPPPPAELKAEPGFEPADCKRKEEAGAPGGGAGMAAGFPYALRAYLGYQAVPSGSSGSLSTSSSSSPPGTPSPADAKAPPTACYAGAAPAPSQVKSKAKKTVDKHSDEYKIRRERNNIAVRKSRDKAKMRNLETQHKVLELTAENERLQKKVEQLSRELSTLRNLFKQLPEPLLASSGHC
Aryl hydrocarbon receptor (Homo sapiens), sequence (P35869 whole entry, looked up): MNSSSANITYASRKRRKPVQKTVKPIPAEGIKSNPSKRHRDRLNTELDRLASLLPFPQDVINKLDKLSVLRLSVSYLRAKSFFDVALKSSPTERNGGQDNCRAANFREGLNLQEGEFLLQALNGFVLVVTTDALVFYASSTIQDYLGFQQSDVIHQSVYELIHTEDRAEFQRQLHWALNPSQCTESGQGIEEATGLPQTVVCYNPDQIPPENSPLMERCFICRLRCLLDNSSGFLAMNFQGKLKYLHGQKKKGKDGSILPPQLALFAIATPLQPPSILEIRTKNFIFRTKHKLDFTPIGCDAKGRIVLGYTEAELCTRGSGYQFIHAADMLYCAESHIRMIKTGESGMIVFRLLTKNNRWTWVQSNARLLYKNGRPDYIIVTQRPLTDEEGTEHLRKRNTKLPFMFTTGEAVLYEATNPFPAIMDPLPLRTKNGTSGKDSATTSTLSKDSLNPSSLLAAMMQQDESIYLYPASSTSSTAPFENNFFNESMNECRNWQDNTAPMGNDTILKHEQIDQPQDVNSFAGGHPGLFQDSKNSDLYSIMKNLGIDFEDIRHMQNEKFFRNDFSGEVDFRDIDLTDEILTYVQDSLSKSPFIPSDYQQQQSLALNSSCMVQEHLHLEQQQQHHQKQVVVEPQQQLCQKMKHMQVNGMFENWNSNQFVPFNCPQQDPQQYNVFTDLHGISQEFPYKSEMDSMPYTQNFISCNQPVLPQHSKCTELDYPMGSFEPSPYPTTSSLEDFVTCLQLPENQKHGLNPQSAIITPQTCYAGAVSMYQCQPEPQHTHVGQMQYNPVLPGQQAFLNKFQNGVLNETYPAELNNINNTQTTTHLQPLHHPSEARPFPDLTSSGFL
Retinoic acid receptor alpha (Homo sapiens), sequence (P10276 whole entry, looked up): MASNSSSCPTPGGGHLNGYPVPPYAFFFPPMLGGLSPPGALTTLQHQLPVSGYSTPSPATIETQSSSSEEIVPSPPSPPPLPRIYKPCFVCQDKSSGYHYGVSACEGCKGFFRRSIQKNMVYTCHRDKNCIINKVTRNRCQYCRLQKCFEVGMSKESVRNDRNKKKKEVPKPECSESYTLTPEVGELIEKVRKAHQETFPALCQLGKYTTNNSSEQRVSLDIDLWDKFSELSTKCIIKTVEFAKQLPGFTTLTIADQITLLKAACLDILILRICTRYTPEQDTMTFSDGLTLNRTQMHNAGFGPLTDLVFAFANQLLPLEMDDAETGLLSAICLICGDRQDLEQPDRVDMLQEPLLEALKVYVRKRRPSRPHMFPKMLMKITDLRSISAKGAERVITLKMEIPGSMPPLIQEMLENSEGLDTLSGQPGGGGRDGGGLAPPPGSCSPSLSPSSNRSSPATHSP
Transcription factor E2F1 (Homo sapiens), sequence (Q01094 whole entry, looked up): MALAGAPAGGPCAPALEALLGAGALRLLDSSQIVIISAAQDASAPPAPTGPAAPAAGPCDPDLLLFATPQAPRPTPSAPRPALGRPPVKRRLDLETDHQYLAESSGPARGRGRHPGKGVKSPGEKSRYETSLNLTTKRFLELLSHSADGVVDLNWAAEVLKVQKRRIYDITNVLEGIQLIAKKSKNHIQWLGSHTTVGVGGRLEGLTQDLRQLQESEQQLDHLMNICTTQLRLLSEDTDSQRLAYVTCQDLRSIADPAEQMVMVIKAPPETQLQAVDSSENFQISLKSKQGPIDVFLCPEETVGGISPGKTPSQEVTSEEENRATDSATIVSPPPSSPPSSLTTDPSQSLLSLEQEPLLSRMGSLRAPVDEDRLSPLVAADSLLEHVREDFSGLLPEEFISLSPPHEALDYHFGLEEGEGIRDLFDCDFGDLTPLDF

As for `Nc1cccnc1`, the outcome in [1], in assay [2], in [3], in assay [4], in assay [5] and in assay [6] was inactive. Further, the result in assay [7], in assay [8], in [9] and in [10] was inactive.
As for `CC(C)[C@@H](Nc1ccc(C(F)(F)F)cc1Cl)C(=O)OC(C#N)c1cccc(Oc2ccccc2)c1` (some centres undefined), the molecule was called inactive in [1], in assay [2], in assay [3], in assay [4], in assay [11] and in assay [5]. Also, the result in [6], in [7], in [12], in assay [8], in assay [9] and in [10] was inactive.
The AC50 is the concentration at which the activity in the assay is half-maximal. Consider `Cc1ccc2nc3sc(=O)sc3nc2c1`, for which the AC50 is 6.6 µM (active) in assay [1]; 25 µM (active) in assay [2]; 22.4 µM (active) in [3]; 9.68 µM (active) in assay [5]; 25 µM (active) in [6]; 6.63 µM (active) in assay [7]. Besides, the molecule was called inactive in assay [4], in assay [11], in assay [8], in assay [9] and in assay [10].
For the molecule `O=C(Nc1ccc(Br)cc1)c1cc(Br)cc(Br)c1O`, the molecule was classed as inactive in assay [1], in assay [2], in assay [3], in assay [11], in [5] and in assay [12]. The result in assay [8] and in assay [9] was inactive. Besides, the AC50 in assay [4] was 0.63 µM (active); in assay [6], 13.3 µM (active); in [7], 4.76 µM (active); in assay [10], 52.9 µM (active).
Take `COCC(=O)N(c1c(C)cccc1C)[C@H](C)C(=O)OC`: the result in assay [1], in [2], in [3], in [4], in assay [11] and in assay [5] was inactive. Moreover, the molecule was classed as inactive in [6], in assay [7], in [12], in assay [8], in assay [9] and in assay [10].
For the molecule `ClCc1ccccc1CCl`, the AC50 was 9.56 µM (active) in assay [1]; 16.6 µM (active) in [3]; 59.7 µM (active) in [11]; 33.4 µM (active) in assay [8]; 29.5 µM (active) in assay [10]. Also, the result in assay [2], in assay [4], in assay [5], in assay [6], in assay [7] and in [9] was inactive.
Consider `CN(CCCC(O)c1cccnc1)N=O` (centres undefined), for which the result in assay [1], in [2], in [3], in assay [4], in assay [11] and in assay [5] was inactive. Besides, the outcome in [6], in assay [7], in [12], in assay [8], in [9] and in assay [10] was inactive.
As for `CCOc1ccc(N)cc1`, the molecule was called inactive in assay [1], in [2], in assay [3], in assay [4], in assay [11] and in assay [5]. Also, the result in assay [6], in [7], in assay [12], in assay [8], in assay [9] and in [10] was inactive.
For the molecule `O=C1C[C@@H]2OCC=C3CN4CC[C@]56c7ccccc7N1[C@H]5[C@H]2[C@H]3C[C@H]46`, the molecule was called inactive in assay [1], in assay [2], in assay [3], in assay [4], in assay [11] and in assay [5]. Further, the molecule was called inactive in assay [6], in assay [7], in [12], in [8], in assay [9] and in assay [10].
Regarding `BrCC(Br)c1ccccc1` (centres undefined), the outcome in assay [1], in assay [2], in assay [3], in assay [4], in assay [11] and in assay [5] was inactive. Besides, the molecule was classed as inactive in assay [6], in assay [7], in assay [12], in [8], in assay [9] and in assay [10].
Turning to `O=C(Cc1ccccc1)OCCc1ccccc1`, the outcome in assay [1], in assay [2], in assay [3], in assay [4], in assay [11] and in assay [5] was inactive. Besides, the result in [6], in [7], in [8], in assay [9] and in [10] was inactive.
For the molecule `Clc1cc(C(Cl)(Cl)Cl)cnc1Cl`, the call in assay [1], in assay [2], in assay [4], in assay [5], in assay [6] and in [7] was inactive. The molecule was called inactive in assay [9]. For the same molecule, the AC50 was 8.81 µM (active) in assay [3]; 12.6 µM (active) in [11]; 33.4 µM (active) in assay [12]; 4.54 µM (active) in assay [8]; 8.77 µM (active) in assay [10].
For the molecule `C1CCC(C2CCCCC2)CC1`, the molecule was classed as inactive in [1], in assay [2], in assay [3], in [4], in [5] and in [6]. For the same molecule, the call in assay [7], in assay [12], in assay [8], in assay [9] and in assay [10] was inactive.
In the case of `CCCSP(=S)(OCC)Oc1ccc(Cl)cc1Cl` (centres undefined), the molecule was classed as inactive in assay [1], in assay [2], in assay [3], in [4], in assay [5] and in assay [6]. The molecule was classed as inactive in [7], in assay [12], in [8], in assay [9] and in [10]. In [11], the AC50 was 31.7 µM (active).
As to `COC(F)(C(F)(F)C(F)(F)F)C(F)(C(F)(F)F)C(F)(F)F` (centres undefined), the outcome in [1], in assay [2], in assay [3], in assay [4], in assay [11] and in assay [5] was inactive. Moreover, the outcome in assay [6], in assay [7], in assay [12], in [8], in assay [9] and in assay [10] was inactive.
